# In PubChem BioAssay (NCATS):
# Inconclusive results are not listed. Where a call stands in place of a potency, no number is given. Calls of active or inactive are those of the source. Unless noted, calls follow the shape of the dose curve; as a rule, active = well fitted curve in the direction sought with a large enough effect; inconclusive = small, poorly fitted or top-dose-only effect, or another doubt; inactive = no such curve, though single readings can be large; an effect the other way counts as inactive or inconclusive.
# Columns and labels:
# [1] = biological target: Voltage-gated inwardly rectifying potassium channel KCNH2 (Homo sapiens) (UniProt Q12809); assay: qHTS Assay for Small Molecule Inhibitors of the Human hERG Channel Activity (AID 588834);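 also: lower thallium flux fluorescence means stronger hERG block; nearly all actives have a fitted effect of over 50% in size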; also: potency is read from the fitted curve at half-maximal effect
# Voltage-gated inwardly rectifying potassium channel KCNH2 (Homo sapiens), sequence (Q12809 whole entry, looked up): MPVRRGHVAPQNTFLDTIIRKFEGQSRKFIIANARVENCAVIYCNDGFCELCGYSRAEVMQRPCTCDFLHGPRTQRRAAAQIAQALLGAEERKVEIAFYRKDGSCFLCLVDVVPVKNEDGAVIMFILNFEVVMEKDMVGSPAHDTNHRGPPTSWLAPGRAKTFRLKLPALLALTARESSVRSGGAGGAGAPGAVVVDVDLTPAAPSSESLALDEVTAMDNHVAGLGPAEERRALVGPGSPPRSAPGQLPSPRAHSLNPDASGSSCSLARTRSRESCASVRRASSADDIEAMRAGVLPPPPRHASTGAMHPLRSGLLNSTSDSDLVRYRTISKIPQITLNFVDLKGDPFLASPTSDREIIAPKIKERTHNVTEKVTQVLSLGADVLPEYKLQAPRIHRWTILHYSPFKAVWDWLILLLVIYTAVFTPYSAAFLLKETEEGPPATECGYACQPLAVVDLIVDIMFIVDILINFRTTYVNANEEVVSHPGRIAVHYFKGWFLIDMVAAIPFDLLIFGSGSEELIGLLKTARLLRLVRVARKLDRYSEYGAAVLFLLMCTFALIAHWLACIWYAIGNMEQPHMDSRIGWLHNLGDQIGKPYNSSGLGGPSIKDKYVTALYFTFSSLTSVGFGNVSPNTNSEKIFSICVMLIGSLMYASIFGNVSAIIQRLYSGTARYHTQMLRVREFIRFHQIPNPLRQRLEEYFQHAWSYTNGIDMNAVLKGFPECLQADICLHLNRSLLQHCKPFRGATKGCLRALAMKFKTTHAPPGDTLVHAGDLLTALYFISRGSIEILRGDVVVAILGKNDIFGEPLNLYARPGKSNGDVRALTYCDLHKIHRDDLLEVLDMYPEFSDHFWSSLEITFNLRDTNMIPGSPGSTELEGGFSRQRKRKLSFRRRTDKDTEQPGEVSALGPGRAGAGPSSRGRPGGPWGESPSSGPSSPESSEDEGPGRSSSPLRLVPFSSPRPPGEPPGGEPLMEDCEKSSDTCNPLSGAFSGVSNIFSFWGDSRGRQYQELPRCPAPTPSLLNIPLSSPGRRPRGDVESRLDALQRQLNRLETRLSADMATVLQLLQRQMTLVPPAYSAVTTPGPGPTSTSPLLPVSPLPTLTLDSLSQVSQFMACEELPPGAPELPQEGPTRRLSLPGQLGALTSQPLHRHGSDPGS
# Summary of the method: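 Blockade is seen as reduced FluxOR thallium-flux fluorescence in U2OS cells expressing hERG from a BacMam construct, in Opti-MEM with 2% FCS. Concentration-response data fitted to the Hill equation for AC50.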
# [2] = biological target: Luciferin 4-monooxygenase (Photinus pyralis) (UniProt P08659); assay: Biochemical firefly luciferase enzyme assay for NPC (AID 624030);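 also: purified P. pyralis luciferase at 10 nM with luciferin and ATP substrate; nearly all actives have a fitted effect of over 70% in size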
# Luciferin 4-monooxygenase (Photinus pyralis), sequence (P08659 whole entry, looked up): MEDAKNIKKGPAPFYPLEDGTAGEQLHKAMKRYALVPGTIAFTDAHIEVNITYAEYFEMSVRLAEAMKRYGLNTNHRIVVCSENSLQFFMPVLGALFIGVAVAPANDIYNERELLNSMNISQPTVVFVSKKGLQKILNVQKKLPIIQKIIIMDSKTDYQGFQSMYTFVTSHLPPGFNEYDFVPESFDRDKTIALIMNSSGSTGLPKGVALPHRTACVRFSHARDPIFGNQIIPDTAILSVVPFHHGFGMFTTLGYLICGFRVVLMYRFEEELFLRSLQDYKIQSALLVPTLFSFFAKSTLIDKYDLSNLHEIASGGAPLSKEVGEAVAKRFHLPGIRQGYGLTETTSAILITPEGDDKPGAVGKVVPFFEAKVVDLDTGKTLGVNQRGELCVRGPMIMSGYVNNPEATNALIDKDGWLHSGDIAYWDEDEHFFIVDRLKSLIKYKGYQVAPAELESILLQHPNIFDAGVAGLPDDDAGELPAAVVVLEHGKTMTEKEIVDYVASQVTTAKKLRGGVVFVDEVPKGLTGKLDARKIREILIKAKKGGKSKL
# Summary of the method: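 Counter-screen for direct inhibition of the luciferase enzyme by approved-drug library compounds, run at 10 nM enzyme in 50 mM Tris acetate (final). Luminescence was read within 5 min of enzyme-buffer addition and normalized to PTC124 versus DMSO (0%).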
# [3] = S16 Schwann cell PMP22 intronic element firefly luciferase assay (AID 624032); also: nearly all actives have a fitted effect of over 30% in size; also: potency is read from the fitted curve at half-maximal effect
# Summary of the method: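 Rat S16 Schwann cells stably carrying a PMP22 intronic element-driven Fluc reporter were seeded overnight, then exposed to compounds for 24 h at 37 °C. Luminescence was normalized to PTC124 (positive control) and DMSO (0% activity).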
# [4] = S16 Schwann cell PMP22 intronic element beta-lactamase assay (AID 624044; calls by dose curve; also: nearly all actives have a fitted effect of over 15% in size)
# Summary of the method: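 Rat S16 Schwann cells with beta-Lac driven by a PMP22 intronic element, compound-treated 24 h at 37 °C. LiveBLAzer FRET B/G read: 460 nm normalized to potassium clavulanate vs DMSO; 535 nm FRET as viability; concentration-effect curves classified.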
# [5] = biological target: Glutaminase kidney isoform, mitochondrial (Homo sapiens) (UniProt O94925); assay: qHTS for Inhibitors of Glutaminase (GLS): LOPAC Validation (AID 624146);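 also: glutamate product detected by oxidase and peroxidase coupled Amplex red fluorescence gain; nearly all actives have a fitted effect of over 60% in size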
# Glutaminase kidney isoform, mitochondrial (Homo sapiens), sequence (O94925 whole entry, looked up, canonical isoform): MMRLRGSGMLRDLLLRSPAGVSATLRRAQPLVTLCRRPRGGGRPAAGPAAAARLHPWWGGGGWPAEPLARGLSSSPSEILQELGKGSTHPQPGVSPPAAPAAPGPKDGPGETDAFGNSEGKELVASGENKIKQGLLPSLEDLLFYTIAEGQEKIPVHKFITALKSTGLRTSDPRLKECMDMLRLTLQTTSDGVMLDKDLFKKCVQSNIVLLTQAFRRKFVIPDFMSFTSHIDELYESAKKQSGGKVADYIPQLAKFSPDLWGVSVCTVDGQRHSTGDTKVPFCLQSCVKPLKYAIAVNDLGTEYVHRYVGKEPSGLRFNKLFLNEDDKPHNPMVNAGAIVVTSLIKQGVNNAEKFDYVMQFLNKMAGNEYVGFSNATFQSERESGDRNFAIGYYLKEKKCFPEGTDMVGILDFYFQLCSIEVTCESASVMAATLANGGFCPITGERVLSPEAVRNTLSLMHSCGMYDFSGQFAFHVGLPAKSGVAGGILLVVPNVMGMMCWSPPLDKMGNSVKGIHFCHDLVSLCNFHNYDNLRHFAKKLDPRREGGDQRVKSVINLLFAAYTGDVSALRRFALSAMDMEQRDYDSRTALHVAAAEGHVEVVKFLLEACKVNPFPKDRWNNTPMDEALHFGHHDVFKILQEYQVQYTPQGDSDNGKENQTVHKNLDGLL
# Summary of the method: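 Two-point fluorescence kinetic (t0, 30 min RT) for hKGA; glutamate detected via glutamate oxidase–HRP–Amplex Red. Substrate: 1 mM L-glutamine solution; buffer 45 mM KH2PO4, pH 8.2.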
# [6] = qHTS of Trypanosoma Brucei Inhibitors: LOPAC Validation (AID 624147)
# Summary of the method: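 Glycolytic pyruvate kinase of T. brucei was incubated with substrate, test compound and 130 uM ADP for 45 minutes at room temperature. Luminescent Kinase-Glo Plus signal was measured after 10 minutes.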
# [7] = biological target: Glucagon-like peptide 1 receptor (Homo sapiens) (UniProt P43220); assay: qHTS of GLP-1 Receptor Agonists: LOPAC Validation (AID 624148);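 also: higher luminescence signal means agonism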
# Glucagon-like peptide 1 receptor (Homo sapiens), sequence (P43220 whole entry, looked up): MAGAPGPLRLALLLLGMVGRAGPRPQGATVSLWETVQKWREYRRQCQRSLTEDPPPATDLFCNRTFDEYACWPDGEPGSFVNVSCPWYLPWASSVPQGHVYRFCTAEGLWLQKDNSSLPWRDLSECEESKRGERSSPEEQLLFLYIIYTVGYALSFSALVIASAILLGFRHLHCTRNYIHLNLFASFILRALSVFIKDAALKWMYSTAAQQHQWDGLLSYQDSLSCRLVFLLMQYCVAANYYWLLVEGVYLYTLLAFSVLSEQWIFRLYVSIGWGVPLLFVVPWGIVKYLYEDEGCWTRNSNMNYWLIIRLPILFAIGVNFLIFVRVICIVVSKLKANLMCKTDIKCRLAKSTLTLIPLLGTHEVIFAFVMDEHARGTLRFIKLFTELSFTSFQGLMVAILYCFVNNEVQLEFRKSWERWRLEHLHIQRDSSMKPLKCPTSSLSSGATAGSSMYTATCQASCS
# Summary of the method: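 HEK293 cells stably co-expressing a cAMP-responsive luciferase reporter and a hypersensitive GLP-1R were plated 12 h at 37 °C and exposed to compounds for 4-6 hr at 37 °C, 5% CO2. Luminescence was read 12 min after adding detection reagent.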
# [8] = qHTS of Nrf2 Activators: LOPAC Validation (AID 624149)
# Summary of the method: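 AREc32 cells carrying an ARE-driven firefly luciferase were grown overnight in OPTI-MEM with 5% FBS, then exposed to compounds for 24 hr at 37 deg C. Luciferase signal was read after 30 min with Steady-Glo at RT.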
# [9] = HTS Assay for Allosteric Antagonists of the Human D2 Dopamine Receptor: Hit Validation in HTRF (AID 624455);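 also: stable D1 dopamine receptor cell line scored for blocking the D1 response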
# Summary of the method: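 Hits were examined in an HTRF assay using cells stably expressing the D1 dopamine receptor, scoring inhibition of the D1-mediated response. The preceding primary screen tracked calcium flux after an EC80 dopamine addition in force-coupled, inducible Hek293 Trex D2 cells.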
# [10] = S16 Schwann cell viability assay (CellTiter-Glo assay) (AID 624031); also: nearly all actives have a fitted effect of over 70% in size; also: potency is read from the fitted curve at half-maximal effect
# Summary of the method: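 Following overnight culture in 10% FBS DMEM, parental S16 rat Schwann cells are dosed for 24 h at 37 °C. Viability is read as CellTiter-Glo luminescence and expressed as % activity relative to DMSO (0%) and no-cell wells.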
# [11] = qHTS Assay for Identification of Small Molecule Agonists for NFkB Signaling Pathway. (AID 624478)
# Summary of the method: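 NFkB-bla ME-180 cells (beta-lactamase reporter under NFkB response element) were plated overnight, treated with compound plus TNF alpha at 10 pM final (its EC50) for 5 hrs at 37 C, then loaded with LiveBLAzer substrate for 2 hrs.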
# [12] = qHTS Assay for Identification of Small Molecule Antagonists for NFkB Signaling Pathway. (AID 624479; calls by dose curve;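 also: pathway stimulated with TNF alpha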; also: potency is read from the fitted curve at half-maximal effect)
# [13] = Cell Proliferation Assay against the TMD8 Cell Line (AID 651645); conditions: TMD8 DLBCL cell line proliferation/viability; at 46.1 µM (top of the series);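 also: cells exposed to compound for 48 h before reading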
# Summary of the method: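 Cell viability of the ABC DLBCL line TMD8 is measured by CellTiter-Glo luminescence following a 48-hour incubation with compound. Percent activity uses DMSO as 100% and 9.2 uM bortezomib (final) as 0%.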
# [14] = Cell Proliferation Assay against the HBL1 Cell Line (AID 651646); conditions: HBL1 DLBCL cells; at 46.1 µM (top of the series);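 also: cells exposed to compound for 48 h before reading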
# Summary of the method: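 500 log-phase HBL1 cells per well in phenol red-free RPMI with 5% FBS were treated with compounds for 48 h at 37 °C, 5% CO2. Viability was read by CellTiter-Glo luminescence, normalized to DMSO (100%) and 9.2 uM bortezomib final (0%).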
# [15] = Cytotoxicity counterscreen for NFkB agonists and antagonists (AID 624476); also: potency is read from the fitted curve at half-maximal effect
# [16] = Cell Proliferation Assay against the TMD8 Cell Line (Caspase readout at 8 hrs) (AID 651713); also: potency is read from the fitted curve at half-maximal effect
# Summary of the method: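 TMD8 cells (500/well) in phenol red-free RPMI with 5% FBS were treated with compounds for 8 h at 37C, 5% CO2. Caspase-Glo 3/7 luminescence was read after 15 min at room temperature and normalised to DMSO (0%) and 9.2 uM bortezomib (100%).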
compound,measurement,setting,value
CC(C)OC(=O)C(C(=O)OC(C)C)=C1SC=CS1,Potency,[1],inactive
same,Potency,[2],inactive
same,Potency,[3],inactive
same,Potency,[4],inactive
O=C(O)C1CCCN(CCC=C(c2ccccc2)c2ccccc2)C1 (stereo unspecified),Potency,[1],11.2 µM (active)
same,outcome,[5],inactive
same,outcome,[6],inactive
same,outcome,[7],inactive
same,outcome,[8],inactive
same,Potency,[9],inactive
NC(=O)c1cccnc1,Potency,[1],inactive
same,Potency,[2],inactive
same,Potency,[3],inactive
CCCc1nc(C)c2c(=O)[nH]c(-c3cc(S(=O)(=O)N4CCN(CC)CC4)ccc3OCC)nn12,Potency,[1],inactive
same,Potency,[2],inactive
same,Potency,[3],inactive
CCn1cc(C(=O)O)c(=O)c2cc(F)c(N3CCNCC3)nc21,Potency,[1],inactive
same,Potency,[2],inactive
same,Potency,[3],inactive
CCCCc1oc2ccc(NS(C)(=O)=O)cc2c1C(=O)c1ccc(OCCCN(CCCC)CCCC)cc1,Potency,[2],inactive
Cc1nnc(C(=O)NC(C)(C)c2nc(C(=O)NCc3ccc(F)cc3)c(O)c(=O)n2C)o1,Potency,[2],inactive
CNCC[C@H](Oc1cccc2ccccc12)c1cccs1,Potency,[2],inactive
same,Potency,[10],16.1 µM (active)
same,Potency,[4],inactive
COc1cc([C@@H]2c3cc4c(cc3[C@H](O)[C@H]3COC(=O)[C@H]23)OCO4)cc(OC)c1OC,Potency,[2],inactive
same,Potency,[10],inactive
same,outcome,[11],inactive
same,Potency,[12],inactive
same,viability (% of control),[13],0.77%
same,"viability, percent of control",[14],23.7%
CCCCCCNC(=O)n1cc(F)c(=O)[nH]c1=O,Potency,[2],inactive
same,Potency,[3],inactive
CC(C)C[C@H](NC(=O)[C@H](CCc1ccccc1)NC(=O)CN1CCOCC1)C(=O)N[C@@H](Cc1ccccc1)C(=O)N[C@@H](CC(C)C)C(=O)[C@@]1(C)CO1,Potency,[2],inactive
same,Potency,[15],0.148 µM (active)
same,outcome,[11],inactive
same,Potency,[12],0.0033 µM (active)
same,viability (% of control),[13],3.43%
same,"viability, percent of control",[14],3.69%
CCN(CC)CC#CCOC(=O)C(O)(c1ccccc1)C1CCCCC1 (stereo unspecified),outcome,[6],inactive
same,outcome,[7],inactive
same,outcome,[8],inactive
same,Potency,[9],inactive
COc1cc(NCc2ccc3nc(N)nc(N)c3c2C)cc(OC)c1OC,Potency,[2],inactive
same,Potency,[10],28.7 µM (active)
same,Potency,[3],0.455 µM (active)
CCCOc1ccc(C(=O)OCCN(CC)CC)cc1N,Potency,[2],inactive
Cc1cccc(N(C)C(=S)Oc2ccc3ccccc3c2)c1,Potency,[2],inactive
same,Potency,[10],inactive
same,Potency,[3],inactive
Cc1ccc(S(=O)(=O)N[C@@H](Cc2ccccc2)C(=O)CCl)cc1,outcome,[5],inactive
same,outcome,[6],inactive
same,outcome,[7],inactive
same,outcome,[8],inactive
same,Potency,[9],inactive
COC(=O)Nc1nc2ccc(S(=O)c3ccccc3)cc2[nH]1 (stereo unspecified),Potency,[2],inactive
Cc1c(-c2ccc(O)cc2)n(Cc2ccc(OCCN3CCCCCC3)cc2)c2ccc(O)cc12,Potency,[2],inactive
same,outcome,[11],inactive
same,Potency,[12],inactive
COc1cc2nc(N3CCCN(C)CC3)nc(NC3CCN(Cc4ccccc4)CC3)c2cc1OC,outcome,[5],inactive
same,outcome,[6],inactive
same,outcome,[7],inactive
same,outcome,[8],inactive
same,Potency,[9],inactive
same,outcome,[11],inactive
same,Potency,[12],23.7 µM (active)
same,viability (% of control),[13],3.15%
same,"viability, percent of control",[14],3.52%
same,Potency,[16],26.4 µM (active)
CN1CCCC(n2nc(Cc3ccc(Cl)cc3)c3ccccc3c2=O)CC1 (stereo unspecified),Potency,[2],inactive
same,Potency,[4],inactive
NCCCC(O)(P(=O)(O)O)P(=O)(O)O,Potency,[2],inactive
same,Potency,[3],inactive
same,Potency,[4],inactive
C1CCC(C(CC2CCCCN2)C2CCCCC2)CC1 (stereo unspecified),Potency,[2],inactive
same,Potency,[10],18.1 µM (active)
same,Potency,[3],32.2 µM (active)
